Hits are enriched below; roughly 21% of the tested compounds scored in any of these assays.
DT40 TDP1 CPT: qHTS for Inhibitors of human tyrosyl-DNA phosphodiesterase 1 (TDP1): qHTS in cells in presence of CPT | chicken DT40 Tdp1-/-;hTDP1 cells + 20 nM CPT, ATP luminescence, 48 h | Potency, µM (highest dose often 46.2 µM), without a hit: at the highest dose activity change, negative = growth inhibition, actives largely listed as inhibitors | actives 12% (n = 420,000) | AID 686979, 2013; further: potency means the concentration at half of the fitted maximal effect; nearly all actives have a fitted effect of over 55% in size
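Cell growth measured by CellTiter-Glo luminescence after a minimum 48 h, 37 C compound exposure with 20 nM CPT in Tdp1-knockout DT40 cells stably expressing hTDP1, seeded 400/well; qHTS titration format.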
IL1B secr inh: qHTS for Inhibitors of Inflammasome Signaling: IL-1-beta AlphaLISA Primary Screen. THP-1 LPS/ATP IL-1B secretion, AlphaLISA, 16 h; hits give low values. activity change, % at 57.5 µM. actives 4.7% (n = 360,000); in the data active means activity change below about -50%; inconclusive means mostly about -30% to -49%
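Secreted IL-1B measured by AlphaLISA bead assay after 16 h compound exposure of THP-1 cells; compounds (final up to 57.5 uM) added 1 h before LPS (250 ng/mL) and ATP (1.25 mM) stimulation; lower signal means less secretion.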
RORgamma inh: qHTS for inhibitors of ROR gamma transcriptional activity | Nuclear receptor ROR-gamma (Mus musculus), P51450 | Drosophila S2 Gal4-RORgamma UAS-luciferase reporter, 20 h | Potency, µM (doses to about 53.6 µM), for the others: at the highest dose activity change, negative = inhibition, usual class: inhibitors | actives 5.4% (n = 310,000) | AID 2551, 2010; further: potency means the concentration at half of the fitted maximal effect; nearly all actives have a fitted effect of over 60% in size
Target sequence (P51450 whole entry, looked up, the tested form may be a part): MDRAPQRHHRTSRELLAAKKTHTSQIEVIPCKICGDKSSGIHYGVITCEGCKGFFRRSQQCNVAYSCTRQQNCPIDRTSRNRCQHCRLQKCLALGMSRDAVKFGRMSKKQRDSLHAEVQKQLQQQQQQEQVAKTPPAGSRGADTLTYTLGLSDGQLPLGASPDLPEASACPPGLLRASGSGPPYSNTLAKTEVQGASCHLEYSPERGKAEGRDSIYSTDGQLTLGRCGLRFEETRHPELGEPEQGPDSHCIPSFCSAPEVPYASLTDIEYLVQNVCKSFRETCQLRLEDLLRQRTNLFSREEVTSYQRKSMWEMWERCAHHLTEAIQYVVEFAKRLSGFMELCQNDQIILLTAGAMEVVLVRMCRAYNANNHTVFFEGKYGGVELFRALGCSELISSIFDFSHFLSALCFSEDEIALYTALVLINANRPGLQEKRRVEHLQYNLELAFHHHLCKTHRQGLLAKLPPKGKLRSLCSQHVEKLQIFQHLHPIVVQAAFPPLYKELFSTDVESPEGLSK
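Drosophila Schneider cells stably carrying a metallothionein-driven Gal4 DBD–ROR gamma fusion and a UAS-Photinus luciferase reporter were exposed to compound for 1 hr, then induced with copper sulfate (700 uM final) for 20 hr at ambient temperature before luminescence reading.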
VP16 counter: VP16 counterscreen qHTS for inhibitors of ROR gamma transcriptional activity; Drosophila S2 Gal4-VP16 UAS-luciferase, luminescence, 20 h; Potency, µM (series often up to 53.6 µM), for inactives: top-dose activity, negative = inhibition, usual class: inhibitors; actives 3.5% (n = 310,000);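 further: Gal4-VP16 expression switched on by copper sulfate through the metallothionein promoter; potency means the concentration at half of the fitted maximal effect; nearly all actives have a fitted effect of over 50% in size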
ELG1 DNA repair: qHTS screen for small molecules that inhibit ELG1-dependent DNA repair in human embryonic kidney (HEK293T) cells expressing luciferase-tagged ELG1; actives 2.3% (n = 330,000); Potency, µM (highest dose often 46.1 µM), for inactives: at the top dose activity change, negative = inhibition, most hits filed as inhibitors; AID 504467, 2011; HEK293T ELG1-luciferase reporter, luminescence, 16 h; DNA damage induced by 5-fluorouridine; further: potency means the concentration at half of the fitted maximal effect; nearly all actives have a fitted effect of over 55% in size
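HEK293T cells expressing luciferase-tagged ELG1 (2,000/well) received 5-Fluorouridine plus compound or DMSO for 16 hr at 37 °C. Luciferase was read by ONE-Glo luminescence after 30 min at room temperature.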
TDP1 cell noCPT: qHTS for Inhibitors of human tyrosyl-DNA phosphodiesterase 1 (TDP1): qHTS in cells in absence of CPT. DT40 Tdp1-/- hTDP1 cells, no CPT, ATP luminescence, 48 h. Potency, µM (titrated, usually from 46.2 µM), for inactives: top-dose activity change, negative = growth inhibition, hits mostly inhibitors. actives 15% (n = 420,000). AID 686978, 2013; further: potency means the concentration at half of the fitted maximal effect; nearly all actives have a fitted effect of over 55% in size
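Chicken DT40 Tdp1-/- cells stably complemented with human TDP1 were seeded at 400 cells/well with DMSO in place of 20 nM camptothecin. After compound pinning, cells grew at least 48 hr at 37 °C; viability read by CellTiter-Glo luminescence.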
Active calls of the source: *; ? = inconclusive; . = no result shown. Unless noted, the call rests on the fitted dose curve; in most records, active means well fitted curve in the direction sought with a large enough effect; inconclusive means small, poorly fitted or top-dose-only effect, or another doubt; inactive means no such curve, though single readings can be large; an effect the other way counts as inactive or inconclusive. On the % scale 0 is the no-effect control and ±100 the full control effect.

SMILES | DT40 TDP1 CPT | IL1B secr inh | RORgamma inh | VP16 counter | ELG1 DNA repair | TDP1 cell noCPT
COc1ccc(Cc2c(-c3ccc(C)cc3)nc3c(C)cc(Br)cn23)c(C)c1 | ? | 39 | . | . | . | ?
C[C@@H]1CCCCO[C@H](CN(C)S(=O)(=O)c2cccs2)[C@@H](C)CN([C@H](C)CO)C(=O)c2cc(NC(=O)C3CCCCC3)ccc2O1 | 18µM* | -4 | . | . | . | 26µM*
Cc1ccc(Nc2c(-c3ccc(C)cc3)nc3c(C)cccn23)cc1 | 15µM* | . | . | . | . | ?
COc1ccccc1NC(=O)C1=C(C)NC(SCC(=O)c2ccc(C)cc2)=C(C#N)C1c1ccco1 (stereo not drawn) | . | . | -29% | 3% | 16µM* | .
CC(C)CNC(=S)NC1CC2CCCC(C1)N2Cc1ccco1 (stereo not drawn) | -3% | -10 | -9% | 0% | 15% | -7%
COc1ccc(NC(=O)C2CCCCN2CC(=O)OCc2ccccc2)cc1OC (stereo not drawn) | -4% | -3 | -1% | -1% | ? | 2%
CC(=O)NCCC1CCN(C(=O)c2cc(COc3ccc(C)nc3)on2)CC1 | ? | 21 | 13% | -3% | -19% | -25%
CN(C(=O)c1ccc(NC(=O)Cc2ccc(NC(=O)C3CCN(C(=O)CCc4ccccc4)CC3)cc2)cc1)C1CC1 | 26µM* | -9 | . | . | ? | 18µM*
CCNC(=O)C1(C)CCN(C(=O)c2cccc(OC(C)=O)c2C)C1 (stereo not drawn) | 3% | 1 | . | . | . | -23%
CCOc1ccccc1NC(=O)COc1cccc2c(=O)n(CCOC)ccc12 | 12µM* | . | . | . | . | 13µM*
CCN(C(=O)c1cc2c(Cl)nc3ccccc3c2s1)c1cccc(Cl)c1 | -6% | . | . | . | . | ?
O=C(CC[C@H]1O[C@@H](n2cnc3c(NC(=O)c4ccccc4)ncnc32)[C@H](O)[C@@H]1O)NCc1cccc2ccccc12 | -12% | 0 | . | . | . | -5%
COc1cccc(NC(=O)CSCc2nc3sc(C)c(C)c3c(=O)[nH]2)c1 | -12% | -5 | . | . | . | -6%
Cc1cc(N2CCN(c3ccc(F)cc3)CC2)nc(-c2ccccc2)n1 | 9.2µM* | -20 | 11% | -4% | ? | 8.2µM*
NS(=O)(=O)c1ccc(N=C2C(=O)Nc3ccccc32)cc1 | -15% | 1 | 5% | -12% | -8% | -18%
CSc1nn(Cc2ccc(F)cc2)c(N(C(C)=O)C(C)=O)c1S(=O)(=O)c1ccccc1 | -29% | . | . | . | . | ?
COc1ccc2c(c1OC)c(=O)n1c3ccc(OC(C)C(=O)NCCN4CCOCC4)cc3c3ccnc2c31 (stereo not drawn) | 16µM* | ? | -8% | -20% | ? | 23µM*
O=C(Nc1ccc(F)c(Cl)c1)C1CCN(c2ncnc3c2nc2n3CCCCC2)CC1 | ? | -20 | 41% | -14% | 7.3µM* | 18µM*
CC(=O)c1nn(-c2cccc(Br)c2)cc1C(=O)c1ccc(Cl)cc1 | ? | 12 | -5% | -30% | -9% | 7.3µM*
